In PubChem BioAssay AID1159580 (chemical genetic matrix, 2015):
Out of some 5,500 compounds screened, about 2,000 (36%) were called active. Not shown: some 18% with an inconclusive outcome. The list shows a part of the results. Values without a mark were called inactive. Cut-off read from the data, not from the text of the source: active = normalized growth mostly below about 0.91 (no sharp cut-off); inconclusive = no clear call, values can overlap the other calls; inactive = mostly above about 0.92.

Assay: chemical genetic growth profiling, strain panel (AID 1159580);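 note: tested at 20 µM; growth read once vehicle control cultures reached saturation at 30 °C; 1 = growth at the plate median or of vehicle wells; lower values mean less growth of the strain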
Conditions: S. cerevisiae deletion strains, growth OD
[1] = locus YAL040C, strain CLN3, active compounds read low
[2] = locus YCL061C, strain MRC1 (second series), active compounds read low
[3] = locus YDR363W, strain ESC2, active compounds read low
[4] = locus YER002W, strain NOP16, active compounds read low
[5] = locus YJR075W, strain HOC1, active compounds read low
[6] = locus YMR263W, strain SAP30, active compounds read low
[7] = locus YNL175C, strain NOP13, active compounds read low
[8] = locus YNL197C, strain WHI3, active compounds read low
[9] = locus YNL224C, strain SQS1, active compounds read low
[10] = locus YOR083W, strain WHI5 (second series), active compounds read low
[11] = locus YPL055C, strain LGE1, active compounds read low

Row | Compound | normalized growth [1] | normalized growth [2] | normalized growth (locus YDR150W, strain NUM1, active compounds read low) | normalized growth [3] | normalized growth [4] | normalized growth (locus YGR078C, strain PAC10, active compounds read low) | normalized growth (locus YGR229C, strain SMI1, active compounds read low) | normalized growth [5] | normalized growth [6] | normalized growth (locus YMR307W, strain GAS1, active compounds read low) | normalized growth (locus YNL153C, strain GIM3, active compounds read low) | normalized growth [7] | normalized growth [8] | normalized growth [9] | normalized growth (locus YNL322C, strain KRE1, active compounds read low) | normalized growth [10] | normalized growth [11] | normalized growth (locus YAL013W, strain DEP1, active compounds read low)
1 | Fc1ccc(C(OCCN2CCN(CCCc3ccccc3)CC2)c2ccc(F)cc2)cc1 | 1.02 | 0.881 (active) | 0.78 (active) | 0.851 (active) | 1.06 | 0.868 (active) | 0.0957 (active) | 0.797 (active) | 0.997 | 0.891 (active) | 0.661 (active) | 0.972 | 1.08 | 1.05 | 0.705 (active) | 0.903 | 0.583 (active) | –
2 | c1ccc(CCCN2CCN(CCOC(c3ccccc3)c3ccccc3)CC2)cc1 | 0.967 | 0.932 (active) | – | 0.941 | 0.998 | – | – | 0.93 | 0.992 | – | – | 0.996 | 0.991 | 1.02 | – | 0.881 | 0.95 | 0.977
